Test results as given in PubChem BioAssay (NCI).
Compounds without any hit were thinned out: in the full panel of roughly 79,000, 15% have a hit. Active and inactive are the calls of the source. No stated cut-off is given here; in the data, active means growth inhibition above about 70%; inactive means the rest. Residues, ends and D or L forms follow the SMILES beside them. *: point of attachment. CH2Cl = ClC*

How the values were obtained:
[1] = NCI Yeast Anticancer Drug Screen. Data for the rad52 strain (AID 147);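 further: 0% = growth of vehicle-treated control cultures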; conditions: S. cerevisiae rad52 mutant growth inhibition, active compounds read high
Summary of the method: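 DNA repair-defective yeast; compound exposure; growth scored against vehicle controls.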

[2] = NCI Yeast Anticancer Drug Screen. Data for the wt1 strain (AID 149);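 further: 0% = growth of vehicle-treated wt1 cultures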; conditions: S. cerevisiae wt1 strain (SPY 50644) growth inhibition, active compounds read high
Summary of the method: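 Measured: growth of wt1 yeast under compound versus vehicle treatment, reported as inhibition.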

[3] = NCI Yeast Anticancer Drug Screen. Data for the mgt1 strain (AID 153); conditions: S. cerevisiae mgt1 mutant growth inhibition, active compounds read high
Summary of the method: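 Growth inhibition relative to vehicle controls was scored for the mgt1 yeast strain after compound exposure.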

[4] = NCI Yeast Anticancer Drug Screen. Data for the rad50 strain (AID 155);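 further: 0% = growth of vehicle-only cultures of the same strain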; conditions: S. cerevisiae rad50 strain growth inhibition, active compounds read high
Summary of the method: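 Growth of the mutant yeast was measured after compound exposure and referenced to vehicle-treated cultures.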

[5] = NCI Yeast Anticancer Drug Screen. Data for the mec2-1 strain (AID 157); conditions: S. cerevisiae mec2-1 strain, active compounds read high
Summary of the method: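 Growth inhibition is read against vehicle-treated controls after compound exposure of the mec2-1 yeast strain, which is defective in DNA damage repair or cell cycle control.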

[6] = NCI Yeast Anticancer Drug Screen. Data for the rad14 strain (AID 159);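 further: 0% = growth of vehicle-treated control cultures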; conditions: S. cerevisiae rad14 strain growth inhibition, active compounds read high
Summary of the method: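 Here, inhibition of yeast growth was measured after compound exposure, using a strain with a genetic defect in DNA damage repair and vehicle-treated cultures as the reference.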

[7] = NCI Yeast Anticancer Drug Screen. Data for the sgs1 mgt1 strain (AID 161);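 further: 0% = growth of cultures given vehicle only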; conditions: S. cerevisiae sgs1 mgt1 strain, active compounds read high
Summary of the method: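 This yeast growth screen uses a strain with defined DNA-repair lesions; compound-treated growth is compared with vehicle-treated growth.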

[8] = NCI Yeast Anticancer Drug Screen. Data for the CLN2oe strain (AID 163);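 further: 0% = growth of vehicle-only control cultures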; conditions: S. cerevisiae CLN2oe strain, active compounds read high
Summary of the method: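 Compound-treated yeast; growth vs vehicle ctrl = % inhibition. Genetically altered strain (cell-cycle control).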

[9] = NCI Yeast Anticancer Drug Screen. Data for the cln2 rad14 strain (AID 165);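 further: 0% = growth equal to vehicle treated cultures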; conditions: S. cerevisiae cln2 rad14 strain, active compounds read high
Summary of the method: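 Growth inhibition, relative to vehicle-treated controls, is the read-out. The test organism is a yeast strain with defined genetic alterations, cln2 rad14.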

[10] = NCI Yeast Anticancer Drug Screen. Data for the bub3 strain (AID 167); conditions: S. cerevisiae bub3 mutant strain, active compounds read high
Summary of the method: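 Whole-cell yeast assay. The mutant strain was incubated with compounds, and growth inhibition was determined by comparison with vehicle-treated cells.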

[11] = NCI Yeast Anticancer Drug Screen. Data for the wt2 strain (AID 169);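 further: 0% = growth of vehicle-treated yeast cultures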; conditions: S. cerevisiae wt2 strain growth inhibition, active compounds read high
Summary of the method: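 Compound exposure of yeast; growth compared with vehicle controls; inhibition reported.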

[12] = NCI Yeast Anticancer Drug Screen. Data for the sgs1 strain (AID 173);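 further: 0% = growth of vehicle-only control cultures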; conditions: S. cerevisiae sgs1 mutant, active compounds read high
Summary of the method: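 Compounds applied to genetically altered yeast; growth compared with vehicle-treated cultures to give % inhibition.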

[13] = NCI Yeast Anticancer Drug Screen. Data for the mlh1 rad18 strain (AID 175); conditions: S. cerevisiae mlh1 rad18 strain growth inhibition, active compounds read high
Summary of the method: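 Cells of a genetically altered yeast strain, deficient in DNA damage repair, were treated with compound. Their growth was then compared with that of vehicle-treated cultures to give inhibition.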

[14] = NCI Yeast Anticancer Drug Screen. Data for the rad18 strain (AID 177); conditions: S. cerevisiae rad18 mutant growth inhibition, active compounds read high
Summary of the method: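 Compounds are applied to a repair-deficient yeast strain, and growth is compared with that of vehicle-treated cultures to give percent inhibition.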

[15] = NCI Yeast Anticancer Drug Screen. Data for the rad50EPP+ strain (AID 151);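 further: 0% = growth of vehicle-treated control cultures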; conditions: S. cerevisiae rad50 mutant strain, active compounds read high
Summary of the method: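 rad50EPP+ yeast treated with test compounds. Readout: growth vs vehicle control.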

[16] = NCI Yeast Anticancer Drug Screen. Data for the mlh1 strain (AID 171);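 further: 0% = growth of vehicle-treated control cultures of the same strain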; conditions: S. cerevisiae mlh1 strain growth inhibition, active compounds read high
Summary of the method: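 Compounds are applied to a genetically altered yeast strain, and its growth is compared with that of vehicle-treated cultures to give percent inhibition.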

[17] = at 5.0 µM (retest, dose inferred, filed as 0.5)
[18] = at 50.0 µM (retest, dose inferred, filed as 5.0)

Measured: growth inhibition

CC(=O)NC(CC(C)C)C(=O)NC(Cc1ccccc1)C(=O)CCl (stereo not drawn) (Ac-Leu-Phe-CH2Cl; configuration not given here)
active: [1]; at 100.0 µM 74% | [3]; at 100.0 µM 83% | [4]; at 100.0 µM 77% | [5]; at 100.0 µM 85% | [10]; at 100.0 µM 84% | [11]; at 100.0 µM 71% | [12]; at 100.0 µM 75% | [14]; at 100.0 µM 72%
inactive: [1]; at 1.2 µM -3% | [1]; at 3.7 µM 1% | [1]; at 11.0 µM 9% | [1]; at 33.0 µM 27% | [2]; at 1.2 µM -2% | [2]; at 3.7 µM -5% | [2]; at 11.0 µM -5% | [2]; at 33.0 µM -4% | [2]; at 100.0 µM 37% | [3]; at 1.2 µM -5% | [3]; at 3.7 µM -5% | [3]; at 11.0 µM -6% | [3]; at 33.0 µM -2% | [4]; at 1.2 µM -3% | [4]; at 3.7 µM 1% | [4]; at 11.0 µM 6% | [4]; at 33.0 µM 25% | [4]; at 50.0 µM 7.1% | [5]; at 1.2 µM -4% | [5]; at 3.7 µM 0% | [5]; at 11.0 µM 3% | [5]; at 33.0 µM 21% | [5]; at 50.0 µM 33.4% | [6]; at 1.2 µM -5% | [6]; at 3.7 µM -4% | [6]; at 11.0 µM -2% | [6]; at 33.0 µM 3% | [6]; at 100.0 µM 36% | [7]; at 50.0 µM 46.9% | [8]; at 1.2 µM -8% | [8]; at 3.7 µM -7% | [8]; at 11.0 µM -8% | [8]; at 33.0 µM -2% | [8]; at 100.0 µM 51% | [9]; at 50.0 µM -31.9% | [10]; at 1.2 µM -1% | [10]; at 3.7 µM -2% | [10]; at 11.0 µM -4% | [10]; at 33.0 µM 6% | [10]; at 50.0 µM 53.7% | [11]; at 1.2 µM -4% | [11]; at 3.7 µM -3% | [11]; at 11.0 µM -2% | [11]; at 33.0 µM -1% | [12]; at 1.2 µM -3% | [12]; at 3.7 µM -4% | [12]; at 11.0 µM 1% | [12]; at 33.0 µM 15% | [13]; at 50.0 µM 40.3% | [14]; at 1.2 µM -3% | [14]; at 3.7 µM -2% | [14]; at 11.0 µM 3% | [14]; at 33.0 µM 9%

O=[N+]([O-])c1cccc2nc3ccccc3c(NCCc3cccc[n+]3[O-])c12
inactive: [1]; at 1.2 µM 15% | [1]; at 3.7 µM 47% | [2]; at 1.2 µM 0% | [2]; at 3.7 µM 1% | [2]; at 11.0 µM 11% | [2]; at 33.0 µM 27% | [15]; at 1.2 µM 21% | [15]; at 3.7 µM 43% | [4]; at 1.2 µM 10% | [4]; at 3.7 µM 30% | [4]; at 11.0 µM 68% | [5]; at 1.2 µM 2% | [5]; at 3.7 µM 18% | [5]; [17] 25% | [5]; at 11.0 µM 62% | [8]; at 1.2 µM -11% | [8]; at 3.7 µM -12% | [8]; at 11.0 µM 6% | [8]; at 33.0 µM 35% | [10]; at 1.2 µM -12% | [10]; at 3.7 µM -13% | [10]; [17] 3% | [10]; at 11.0 µM -11% | [10]; at 33.0 µM 17% | [10]; at 50.0 µM 53.2% | [10]; at 100.0 µM 65% | [11]; at 1.2 µM 1% | [11]; at 3.7 µM 3% | [11]; at 11.0 µM 14% | [11]; at 33.0 µM 35% | [16]; at 1.2 µM 0% | [16]; at 3.7 µM 3% | [16]; at 11.0 µM 20% | [16]; at 33.0 µM 50% | [12]; at 1.2 µM 43%
active: [1]; at 11.0 µM 81% | [1]; at 33.0 µM 92% | [1]; at 100.0 µM 97% | [2]; at 100.0 µM 70% | [15]; at 11.0 µM 72% | [15]; at 33.0 µM 82% | [15]; at 100.0 µM 90% | [4]; [17] 70% | [4]; at 33.0 µM 88% | [4]; [18] 96% | [4]; at 50.0 µM 87.5% | [4]; at 100.0 µM 94% | [5]; at 33.0 µM 95% | [5]; [18] 98% | [5]; at 50.0 µM 83.2% | [5]; at 100.0 µM 98% | [7]; [17] 91% | [7]; [18] 97% | [7]; at 50.0 µM 91.8% | [8]; at 100.0 µM 86% | [9]; [17] 85% | [9]; [18] 99% | [9]; at 50.0 µM 95.2% | [10]; [18] 83% | [11]; at 100.0 µM 79% | [16]; at 100.0 µM 89% | [12]; at 3.7 µM 75% | [12]; at 11.0 µM 89% | [12]; at 33.0 µM 93% | [12]; at 100.0 µM 96% | [13]; [17] 88% | [13]; [18] 98% | [13]; at 50.0 µM 93.8% | [14]; at 1.2 µM 92% | [14]; at 3.7 µM 94% | [14]; at 11.0 µM 94% | [14]; at 33.0 µM 96% | [14]; at 100.0 µM 96%
